# From the supplement of paper PMC10849652
# Targets with a hit are over-represented here; the source holds about 7,900 in all. About 0.6% of all pairs of compound and target were hits. Unmarked numbers belong to inactive results.
# Assays:
# Assay in all cases: log2 fold change, soluble protein after heating vs DMSO (PISA); higher = thermal stabilisation; K562 cells, 10 uM, 30 min; active = over 0.2 and 3.5 SD of the protein, either way, in both replicates (recomputed)
# [1] = compound: C1COCCN1CCN2C3=CC=CC=C3N=C2NC(=O)C4=CC(=CC=C4)[N+](=O)[O-] [IRAK-1-4 Inhibitor I]
# Outline: (§1)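 Quantification of soluble protein used TMTpro 16plex LC-MS/MS, with channel sums equalised. Samples were the supernatant after 21,000xg for 90 min of pooled aliquots from K562 cells (2×10^6 cells/mL) treated with 10 μM compound for 30 min, heated for 3 min over 48°C-58°C, and extracted in PBS with 0.5% NP-40 at 4°C. Values, from duplicates, describe thermal stability against control samples on a log2 fold-change scale.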
# [2] = compound: C=CC(=O)N1CCC[C@@H](n2nc(-c3ccc(Oc4ccccc4)cc3)c3c(N)ncnc32)C1 [ibrutinib]
# Outline: as §1
# [3] = compound: CC(=O)c1cnc2ccc(-c3cc(Cl)c(O)c(Cl)c3)nc2c1N[C@H]1CC[C@H](CN(C)C)CC1
# Outline: as §1
# [4] = compound: CC(C)(C)Cn1c(N)nc2ccc(-c3[nH]c(C(C)(C)C)nc3-c3ccc(F)cc3)nc21 [ralimetinib]
# Outline: as §1
# [5] = compound: CC(C)(O)CC(=O)NCCn1ccc2ncnc(Nc3ccc(Oc4cccc(C(F)(F)F)c4)c(Cl)c3)c21
# Outline: as §1
# [6] = compound: CC(C)C1=C2N=C(C=C(N2N=C1)NCC3=CC=CC=C3)NCCCCCCN
# Outline: as §1
# [7] = compound: CC(C)C[C@@H](C=O)NC(=O)[C@H](CC(C)C)NC(=O)[C@H](CC(C)C)NC(=O)OCc1ccccc1
# Outline: as §1
# [8] = compound: CC(C)N(C[C@H]1O[C@@H](n2cnc3c(N)ncnc32)[C@H](O)[C@@H]1O)[C@H]1C[C@@H](CCc2nc3cc(C(C)(C)C)ccc3[nH]2)C1 [pinometostat]
# Outline: as §1
# [9] = compound: CC1=C(C(CC(=O)N1)C2=CC=C(C=C2)C(F)(F)F)C(=O)NC3=C(C=C4C(=C3)C=NN4)F
# Outline: as §1
# [10] = compound: CC1=C(C2=C(C=C1)C(=O)C3=CC=CC=C3N2CCCN)C
# Outline: as §1
# UniProt Q9NP80, sequence (Q9NP80 whole entry, looked up): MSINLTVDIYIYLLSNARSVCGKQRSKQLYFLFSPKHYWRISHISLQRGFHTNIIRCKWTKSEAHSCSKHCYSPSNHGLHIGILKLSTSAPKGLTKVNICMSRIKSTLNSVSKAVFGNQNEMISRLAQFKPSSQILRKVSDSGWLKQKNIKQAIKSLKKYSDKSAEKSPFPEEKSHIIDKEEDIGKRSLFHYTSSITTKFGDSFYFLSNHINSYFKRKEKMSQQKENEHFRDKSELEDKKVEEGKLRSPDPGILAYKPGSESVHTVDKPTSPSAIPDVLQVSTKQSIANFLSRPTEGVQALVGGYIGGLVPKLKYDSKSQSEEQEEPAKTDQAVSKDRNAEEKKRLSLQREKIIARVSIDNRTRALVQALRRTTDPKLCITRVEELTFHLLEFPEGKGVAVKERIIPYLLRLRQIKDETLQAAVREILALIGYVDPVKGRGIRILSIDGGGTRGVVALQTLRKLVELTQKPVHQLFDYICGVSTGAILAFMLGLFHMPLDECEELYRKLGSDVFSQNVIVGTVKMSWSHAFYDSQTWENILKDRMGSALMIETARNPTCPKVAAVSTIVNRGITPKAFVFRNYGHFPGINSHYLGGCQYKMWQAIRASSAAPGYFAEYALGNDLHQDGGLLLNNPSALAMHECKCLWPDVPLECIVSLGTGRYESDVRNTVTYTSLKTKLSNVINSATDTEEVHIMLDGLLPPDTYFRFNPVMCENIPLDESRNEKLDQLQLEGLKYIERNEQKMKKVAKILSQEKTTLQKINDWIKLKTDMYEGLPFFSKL
# UniProt Q7Z3K3, sequence (Q7Z3K3 whole entry, looked up): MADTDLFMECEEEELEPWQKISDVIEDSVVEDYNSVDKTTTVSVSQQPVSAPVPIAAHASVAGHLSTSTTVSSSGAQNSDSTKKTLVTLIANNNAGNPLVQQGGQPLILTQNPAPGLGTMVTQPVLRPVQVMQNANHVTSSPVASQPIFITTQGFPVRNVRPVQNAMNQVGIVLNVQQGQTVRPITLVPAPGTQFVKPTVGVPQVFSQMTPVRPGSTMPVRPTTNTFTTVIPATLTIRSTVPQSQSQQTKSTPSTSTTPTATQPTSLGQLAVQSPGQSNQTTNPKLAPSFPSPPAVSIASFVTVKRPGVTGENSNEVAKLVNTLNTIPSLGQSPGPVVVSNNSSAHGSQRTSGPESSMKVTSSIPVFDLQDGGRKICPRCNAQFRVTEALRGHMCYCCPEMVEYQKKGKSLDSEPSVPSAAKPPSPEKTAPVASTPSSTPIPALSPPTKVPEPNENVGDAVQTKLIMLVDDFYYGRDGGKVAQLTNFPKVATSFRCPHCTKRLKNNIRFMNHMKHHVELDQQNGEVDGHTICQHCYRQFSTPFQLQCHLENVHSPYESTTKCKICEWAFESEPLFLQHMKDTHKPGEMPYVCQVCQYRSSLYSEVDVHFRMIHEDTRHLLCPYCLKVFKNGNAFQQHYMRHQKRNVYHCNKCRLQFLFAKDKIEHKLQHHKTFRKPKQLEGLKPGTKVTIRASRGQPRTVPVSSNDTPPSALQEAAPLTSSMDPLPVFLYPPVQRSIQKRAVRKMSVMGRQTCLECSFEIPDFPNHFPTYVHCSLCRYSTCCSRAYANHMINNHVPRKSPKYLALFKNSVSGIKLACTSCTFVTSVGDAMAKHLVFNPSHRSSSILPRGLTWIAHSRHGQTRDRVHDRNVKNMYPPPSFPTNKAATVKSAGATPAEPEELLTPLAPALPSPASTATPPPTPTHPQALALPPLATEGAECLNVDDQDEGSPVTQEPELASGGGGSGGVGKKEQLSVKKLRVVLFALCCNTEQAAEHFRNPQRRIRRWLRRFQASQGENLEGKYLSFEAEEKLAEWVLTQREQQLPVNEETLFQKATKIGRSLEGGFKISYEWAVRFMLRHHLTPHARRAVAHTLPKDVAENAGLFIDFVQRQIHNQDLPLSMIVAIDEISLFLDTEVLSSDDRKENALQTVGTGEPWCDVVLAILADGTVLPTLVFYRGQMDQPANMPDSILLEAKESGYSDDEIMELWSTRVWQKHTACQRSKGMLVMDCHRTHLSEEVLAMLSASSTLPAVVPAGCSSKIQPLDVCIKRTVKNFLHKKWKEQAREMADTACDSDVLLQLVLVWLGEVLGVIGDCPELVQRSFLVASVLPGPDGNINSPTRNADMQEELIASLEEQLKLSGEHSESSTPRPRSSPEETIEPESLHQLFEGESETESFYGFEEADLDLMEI
# UniProt P29590, sequence (P29590 whole entry, looked up): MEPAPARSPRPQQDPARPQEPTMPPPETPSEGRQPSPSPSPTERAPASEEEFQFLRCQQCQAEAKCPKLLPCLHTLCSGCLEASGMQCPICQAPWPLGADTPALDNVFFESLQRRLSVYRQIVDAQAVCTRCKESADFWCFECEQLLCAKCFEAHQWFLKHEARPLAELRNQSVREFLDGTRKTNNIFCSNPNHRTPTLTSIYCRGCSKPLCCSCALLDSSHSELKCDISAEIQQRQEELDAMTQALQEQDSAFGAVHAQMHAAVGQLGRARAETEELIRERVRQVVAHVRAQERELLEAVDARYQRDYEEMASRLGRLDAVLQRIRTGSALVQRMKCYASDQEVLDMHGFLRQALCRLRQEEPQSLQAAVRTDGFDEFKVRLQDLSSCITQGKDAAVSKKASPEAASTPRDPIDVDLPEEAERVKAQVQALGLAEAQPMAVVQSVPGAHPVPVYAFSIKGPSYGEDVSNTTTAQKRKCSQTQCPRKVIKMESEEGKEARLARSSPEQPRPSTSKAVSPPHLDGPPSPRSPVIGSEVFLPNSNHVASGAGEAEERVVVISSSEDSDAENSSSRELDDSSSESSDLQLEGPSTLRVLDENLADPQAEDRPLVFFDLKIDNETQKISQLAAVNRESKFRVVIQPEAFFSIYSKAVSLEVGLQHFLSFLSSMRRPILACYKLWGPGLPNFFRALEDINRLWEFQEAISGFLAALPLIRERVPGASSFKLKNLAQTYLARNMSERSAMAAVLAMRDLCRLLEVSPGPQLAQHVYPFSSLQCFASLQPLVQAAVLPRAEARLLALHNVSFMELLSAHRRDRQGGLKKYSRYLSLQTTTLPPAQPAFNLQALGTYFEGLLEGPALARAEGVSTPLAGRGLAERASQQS
# UniProt O95997, sequence (O95997 whole entry, looked up): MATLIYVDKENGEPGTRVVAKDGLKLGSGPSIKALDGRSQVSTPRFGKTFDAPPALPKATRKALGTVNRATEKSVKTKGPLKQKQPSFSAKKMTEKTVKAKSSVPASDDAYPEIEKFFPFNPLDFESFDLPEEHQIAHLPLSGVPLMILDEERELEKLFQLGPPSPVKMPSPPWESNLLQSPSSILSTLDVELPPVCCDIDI
# UniProt Q13362, sequence (Q13362 whole entry, looked up): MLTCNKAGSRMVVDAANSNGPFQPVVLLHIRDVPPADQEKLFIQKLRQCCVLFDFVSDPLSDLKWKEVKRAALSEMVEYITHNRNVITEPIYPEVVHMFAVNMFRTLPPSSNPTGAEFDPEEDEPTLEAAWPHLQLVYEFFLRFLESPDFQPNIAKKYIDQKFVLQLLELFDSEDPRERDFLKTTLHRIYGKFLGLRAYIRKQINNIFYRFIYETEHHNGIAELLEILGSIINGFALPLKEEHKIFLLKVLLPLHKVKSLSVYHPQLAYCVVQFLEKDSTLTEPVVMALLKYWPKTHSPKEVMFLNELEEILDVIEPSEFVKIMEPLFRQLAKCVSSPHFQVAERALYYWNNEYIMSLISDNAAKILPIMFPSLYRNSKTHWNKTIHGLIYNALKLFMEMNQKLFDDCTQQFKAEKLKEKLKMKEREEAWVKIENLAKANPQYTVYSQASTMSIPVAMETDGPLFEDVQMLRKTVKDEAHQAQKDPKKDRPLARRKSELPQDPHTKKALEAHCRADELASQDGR
# UniProt Q5JVF3, sequence (Q5JVF3 whole entry, looked up): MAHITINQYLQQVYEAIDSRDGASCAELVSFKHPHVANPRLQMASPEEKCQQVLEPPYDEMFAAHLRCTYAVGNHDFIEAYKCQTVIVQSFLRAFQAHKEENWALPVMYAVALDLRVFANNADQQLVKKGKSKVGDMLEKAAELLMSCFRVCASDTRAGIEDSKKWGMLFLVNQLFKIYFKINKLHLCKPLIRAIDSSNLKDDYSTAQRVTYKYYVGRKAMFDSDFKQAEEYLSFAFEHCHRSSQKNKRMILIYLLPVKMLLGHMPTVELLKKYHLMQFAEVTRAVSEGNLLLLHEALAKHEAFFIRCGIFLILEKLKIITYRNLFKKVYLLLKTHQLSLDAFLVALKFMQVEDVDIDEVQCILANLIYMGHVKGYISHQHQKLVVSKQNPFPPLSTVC
# UniProt Q8N2W9, sequence (Q8N2W9 whole entry, looked up): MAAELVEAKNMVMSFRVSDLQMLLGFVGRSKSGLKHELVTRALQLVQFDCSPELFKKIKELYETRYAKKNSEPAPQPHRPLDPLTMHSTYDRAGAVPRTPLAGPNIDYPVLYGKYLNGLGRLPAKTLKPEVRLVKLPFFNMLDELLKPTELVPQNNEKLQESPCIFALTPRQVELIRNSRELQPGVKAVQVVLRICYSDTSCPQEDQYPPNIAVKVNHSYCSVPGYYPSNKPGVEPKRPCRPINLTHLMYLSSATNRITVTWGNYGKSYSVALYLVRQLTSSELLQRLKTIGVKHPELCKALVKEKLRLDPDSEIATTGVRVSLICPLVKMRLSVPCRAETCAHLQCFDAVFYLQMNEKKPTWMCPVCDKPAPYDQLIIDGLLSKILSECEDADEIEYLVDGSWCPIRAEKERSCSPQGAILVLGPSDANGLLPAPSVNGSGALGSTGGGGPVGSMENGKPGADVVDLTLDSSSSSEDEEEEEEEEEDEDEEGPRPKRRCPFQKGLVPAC
# UniProt P41247, sequence (P41247 whole entry, looked up): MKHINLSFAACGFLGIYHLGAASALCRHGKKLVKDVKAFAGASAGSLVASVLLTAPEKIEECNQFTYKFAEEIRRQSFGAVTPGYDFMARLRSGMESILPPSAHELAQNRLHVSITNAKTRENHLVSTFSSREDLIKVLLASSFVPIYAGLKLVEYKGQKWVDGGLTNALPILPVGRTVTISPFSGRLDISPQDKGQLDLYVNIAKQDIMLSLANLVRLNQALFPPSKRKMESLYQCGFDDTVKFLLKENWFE
Target,log2 fold change [1],log2 fold change [2],log2 fold change [3],log2 fold change [4],log2 fold change [5],log2 fold change [6],log2 fold change [7],log2 fold change [8],log2 fold change [9],log2 fold change [10]
PCGF2 (UniProt P35227),-0.077,-0.101,-0.164,-0.036,0,-0.095,0.065,-0.075,-0.119,0.107
POLR2E (UniProt P19388),-0.106,-0.012,0.218,-0.041,-0.061,0.081,0.065,0.108,-0.055,-0.014
POLR2G (UniProt P62487),0.001,0.078,0.329 (active),-0.052,-0.011,0.371 (active),0.012,-0.044,-0.053,0.268
PIK3R1 (UniProt P27986),0.032,-0.004,0.077,0.038,-0.04,-0.011,0.027,0.083,0.004,0.072
PTTG1 (UniProt O95997),-0.026,-0.017,0.057,-0.069,-0.03,-0.002,0.393 (active),0.036,0.055,-0.084
PIGH (UniProt Q14442),-0.207,0.022,-0.004,-0.017,0.023,0.014,-0.004,0.139,,0.096
PML (UniProt P29590),0.031,0.006,0.052,0.045,0.012,-0.025,-0.05,-0.021,0.07,-0.035
PPP1R35 (UniProt Q8TAP8),-0.055,-0.057,-0.069,-0.007,-0.026,-0.049,0.036,-0.021,0.049,-0.049
PIK3CD (UniProt O00329),0.005,-0.137,0.237,0.032,-0.391,0.104,0.116,-0.024,,0.259
PSMC3 (UniProt P17980),-0.041,-0.021,0.023,0.016,0.007,0.048,-0.213,0.025,0.053,0.023
PNPLA4 (UniProt P41247),-0.094,0.012,0.005,-0.022,,0.115,0.209,0.049,0.054,-0.025
PNPLA8 (UniProt Q9NP80),-0.022,-0.049,0.151,-0.005,-0.071,-0.06,0.003,0.064,-0.008,0.043
PTTG1IP (UniProt P53801),-0.122,0.028,-0.004,,-0.031,0.029,,0.028,0.084,-0.119
PIAS4 (UniProt Q8N2W9),-0.111,,,-0.005,-0.781 (active),,0.035,0.037,,-0.275
PPP2R5C isoform 2 (UniProt Q13362),-0.036,-0.038,,0.026,,-0.146,-0.095,-0.017,,
PAN2 (UniProt Q504Q3),,-0.134,,,,,,,0.099,
POLB (UniProt P06746),,,,0.14,-0.222,0.091,0.143,,-0.168,0.175

Target,log2 fold change [1],log2 fold change [2],log2 fold change [3],log2 fold change [4],log2 fold change [5],log2 fold change [6],log2 fold change [7],log2 fold change [8],log2 fold change [9],log2 fold change [10]
PUF60 isoform 2 (UniProt Q9UHX1),,0.035,-0.329,0.25,,,-0.203,,,-0.052
PHC3 isoform 7 (UniProt Q8NDX5),-0.377,-0.159,,,-0.25,-0.219,,-0.11,0.021,
PSMC1 (UniProt G3V4X1),,,,,,-0.089,,,0.029,
PTPA (UniProt A6PVN8),,0.063,-0.241,-0.07,-0.052,0.122,-0.002,,0.026,-0.104
PARP16 isoform 3 (UniProt Q8N5Y8),-0.036,-0.13,-0.003,,0.032,-0.012,,-0.097,-0.009,-0.027
PTEN isoform 2 (UniProt P60484),-0.227,,,0.062,,-0.629 (active),0.083,-0.006,,
PLCXD1 (UniProt Q9NUJ7),,0.021,,0.113,,,0.175,,,
PSMD8 (UniProt K7ERW6),0.018,,,,,,,0.001,,0.037
PPP1R12C (UniProt Q9BZL4),,-0.024,,-0.028,0.045,-0.126,-0.041,,-0.291,-0.157
POGZ (UniProt Q7Z3K3),-0.133,,-0.183,0.083,-0.035,0.066,0.038,-0.05,,-0.826 (active)
PEX5 isoform 4 (UniProt P50542),,,-0.035,0.145,0.038,0.066,0.123,,,-0.072
PTP4A3 (UniProt O75365),,0.079,,,,,,,,
PSMA3 (UniProt H0YJ03),0.023,,0.052,0.14,,,0.067,0.061,,0.046
PCID2 (UniProt Q5JVF3),-0.008,-0.015,,0.007,0.063,-0.428 (active),-0.02,0.037,0.035,0.06
PUM1 (UniProt Q14671),0.101,,-0.038,,,-0.226,,0.073,,0.139
PKM (UniProt P14618),0.012,,-0.011,-0.018,-0.02,0.079,-0.013,-0.033,0.021,0.036
PSMA3 (UniProt G3V4X5),-0.451,-0.065,,-0.114,,,0.733 (active),-0.001,,
